Laboratory results reported in the supplement of paper PMC8253809.
“And” between values parts separate entries of the source, which are not always exact repeats. Equal entries are not always repeated.

Columns and labels:
Assay in all cases: growth inhibition (% activity, log2 RLU normalised to DMSO / staurosporine); higher = more growth inhibition
Settings in all cases: 33 µM
[1] = test system: DIPGX29 (H3.3 K27M diffuse intrinsic pontine glioma line)
Method in brief: (§1)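 pHGG cell lines and H9-derived neural stem cells were grown on Geltrex-coated 384-well plates. Approved drugs were added by pin tool at a single final concentration of about 33 μM, in triplicate, for 7 days at 37 °C, 5% CO2. CellTiter-Glo luminescence was log2-transformed and normalised per plate to % activity between solvent and positive control wells. The growth-inhibition value is the median over replicates.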

[2] = test system: DIPGX37 (H3.3 K27M diffuse intrinsic pontine glioma line)
Method in brief: as §1

[3] = test system: DIPGX7 (H3.3 K27M diffuse intrinsic pontine glioma line)
Method in brief: as §1

[4] = test system: DIPGX9 (diffuse intrinsic pontine glioma line)
Method in brief: as §1

[5] = test system: HGGX39 (paediatric high-grade glioma line)
Method in brief: as §1

[6] = test system: HGGX6 (H3.3 G34R paediatric high-grade glioma line)
Method in brief: as §1

[7] = test system: HNSC
Method in brief: as §1

[8] = test system: SUDIPGIV (diffuse intrinsic pontine glioma line)
Method in brief: as §1

[9] = test system: SUDIPGVI (diffuse intrinsic pontine glioma line)
Method in brief: as §1

[10] = test system: SUDIPGXIII (diffuse intrinsic pontine glioma line)
Method in brief: as §1

In the case of `C[C@]12CC[C@@H]3c4ccc(O)cc4C[C@@H](CCCCCCCCC[S+]([O-])CCCC(F)(F)C(F)(F)F)[C@H]3[C@@H]1CC[C@@H]2O` (stereo not given in full), the growth inhibition [1] is reported as 0.0636%, the growth inhibition [2] is reported as 0.16% and the growth inhibition [3] is reported as 0.804%. The growth inhibition [4] was -0.923%, the growth inhibition [5] was 8.06% and the growth inhibition [6] was -1.09%. The growth inhibition [7] was 2%, the growth inhibition [8] was -0.255% and the growth inhibition [9] was -0.348%. It also gave a growth inhibition [10] of 2.55%.

`C1N2CN3CN1CN(C2)C3` gave a growth inhibition [1] of 1.11%, a growth inhibition [2] of 3.51% and a growth inhibition [3] of 1.18%. It also gave a growth inhibition [4] of 2.53%, a growth inhibition [5] of 3.89% and a growth inhibition [6] of 2.47%. It also gave a growth inhibition [7] of 0.987%, a growth inhibition [8] of 1.56% and a growth inhibition [9] of 1.89%. The growth inhibition [10] was -0.234%.

`O=C(NC[C@H]1CN(c2ccc(N3CCOCC3=O)cc2)C(=O)O1)c1ccc(Cl)s1` showed a growth inhibition [1] of -0.891%, a growth inhibition [2] of 0.377% and a growth inhibition [3] of -0.155%. For the same molecule, the growth inhibition [4] was -1.03%, the growth inhibition [5] was 0.0326% and the growth inhibition [6] was 0.545%. It also gave a growth inhibition [7] of 0.606%, a growth inhibition [8] of 3.01% and a growth inhibition [9] of -0.593%. The growth inhibition [10] was 1.19%.

In the case of `CC(C)(C)NC(=O)[C@H]1CC[C@H]2[C@@H]3CC[C@H]4NC(=O)C=C[C@]4(C)[C@H]3CC[C@]12C`, the growth inhibition [1] is reported as 1.8%, the growth inhibition [2] is reported as 1.06% and the growth inhibition [3] is reported as 2.69%. It also gave a growth inhibition [4] of 0.827%, a growth inhibition [5] of 2.11% and a growth inhibition [6] of -0.348%. The growth inhibition [7] was 4.13%, the growth inhibition [8] was 0.54% and the growth inhibition [9] was 1.81%. For the same molecule, the growth inhibition [10] was 0.754%.

For `CCC[C@@H]1C[C@@H](C(=O)N[C@@H]([C@H]2O[C@H](SC)[C@H](O)[C@@H](O)[C@H]2O)[C@H](C)Cl)N(C)C1`, the growth inhibition [1] was 1.54% and 0.31%, the growth inhibition [2] was 0.378% and 0.388% and the growth inhibition [3] was 2.54% and -0.297%. The growth inhibition [4] was -0.222% and -0.00863%, the growth inhibition [5] was 1.92% and 0.31% and the growth inhibition [6] was 0.389% and -3.2%. The growth inhibition [7] was 3.24% and 18.2%, the growth inhibition [8] was 2.02% and 2.11% and the growth inhibition [9] was 2.1% and -0.349%. For the same molecule, the growth inhibition [10] was -1.04% and -3.03%.

`NCCc1ccc(O)c(O)c1` was tested, and the growth inhibition [1] was -0.86%, the growth inhibition [2] was 1.63% and the growth inhibition [3] was -0.591%. It also gave a growth inhibition [4] of 0.714%, a growth inhibition [5] of 0.908% and a growth inhibition [6] of -1.23%. It also gave a growth inhibition [7] of 5.73%, a growth inhibition [8] of 1.26% and a growth inhibition [9] of 0.907%. For the same molecule, the growth inhibition [10] was -1.27%.

`COC(c1ccccc1)(c1ccccc1)[C@H](Oc1nc(C)cc(C)n1)C(=O)O` was tested, and the growth inhibition [1] was 1.89%, the growth inhibition [2] was 2.75% and the growth inhibition [3] was 1.17%. For the same molecule, the growth inhibition [4] was 0.496%, the growth inhibition [5] was 2.43% and the growth inhibition [6] was 1.67%. It also gave a growth inhibition [7] of 1.25%, a growth inhibition [8] of -2.2% and a growth inhibition [9] of 2.3%. For the same molecule, the growth inhibition [10] was -15.1%.

Work on `CN1C2CCCC1CC(NC(=O)c1nn(C)c3ccccc13)C2` (stereo not given) yielded a growth inhibition [1] of 1.3%, a growth inhibition [2] of -1.75% and a growth inhibition [3] of 0.448%. The growth inhibition [4] was 1.03%, the growth inhibition [5] was 1.66% and the growth inhibition [6] was 1.21%. The growth inhibition [7] was 1.6%, the growth inhibition [8] was 0.0415% and the growth inhibition [9] was 1.95%. It also gave a growth inhibition [10] of 0.965%.

In the case of `CC[C@]1(O)C[C@H]2CN(CCc3c([nH]c4ccccc34)[C@@](C(=O)OC)(c3cc4c(cc3OC)N(C=O)[C@H]3[C@@](O)(C(=O)OC)[C@H](OC(C)=O)[C@]5(CC)C=CCN6CC[C@]43[C@@H]65)C2)C1`, the growth inhibition [1] is reported as 23.4%, the growth inhibition [2] is reported as 12.5% and the growth inhibition [3] is reported as 15.1%. For the same molecule, the growth inhibition [4] was 22.7%, the growth inhibition [5] was 21.3% and the growth inhibition [6] was 17.5%. The growth inhibition [7] was 60.5%, the growth inhibition [8] was 35.7% and the growth inhibition [9] was 38.9%. The growth inhibition [10] was 30.9%.

`O=C(Oc1ccccc1C(=O)O)c1ccccc1O` showed a growth inhibition [1] of -4.53%, a growth inhibition [2] of -1.4% and a growth inhibition [3] of 0.584%. It also gave a growth inhibition [4] of -2.94%, a growth inhibition [5] of -1.64% and a growth inhibition [6] of -6.45%. For the same molecule, the growth inhibition [7] was 9.98%, the growth inhibition [8] was -3.17% and the growth inhibition [9] was -8.34%. For the same molecule, the growth inhibition [10] was -0.246%.

For `CC(=O)N[C@@H](CS)C(=O)O`, the growth inhibition [1] was -0.541%, the growth inhibition [2] was 1.66% and the growth inhibition [3] was 0.31%. It also gave a growth inhibition [4] of -0.364%, a growth inhibition [5] of -0.994% and a growth inhibition [6] of -2.9%. The growth inhibition [7] was 1.29%, the growth inhibition [8] was 0.64% and the growth inhibition [9] was 0.65%. For the same molecule, the growth inhibition [10] was 0.374%.

For `CC1=C(C(=O)O)N2C(=O)[C@@H](NC(=O)[C@H](N)c3ccccc3)[C@H]2SC1`, the growth inhibition [1] was -0.253%, the growth inhibition [2] was 0.936% and the growth inhibition [3] was 6.97%. The growth inhibition [4] was -1.35%, the growth inhibition [5] was 3.87% and the growth inhibition [6] was 0.198%. For the same molecule, the growth inhibition [7] was -2.54%, the growth inhibition [8] was -1.66% and the growth inhibition [9] was -13.3%. The growth inhibition [10] was 2.38%.

For `CN(C)CCC(c1ccc(Br)cc1)c1ccccn1` (stereo not given), the growth inhibition [1] was -0.2%, the growth inhibition [2] was 1.72% and the growth inhibition [3] was 0.687%. For the same molecule, the growth inhibition [4] was 0.118%, the growth inhibition [5] was 1.57% and the growth inhibition [6] was -1.76%. For the same molecule, the growth inhibition [7] was 4.12%, the growth inhibition [8] was -0.116% and the growth inhibition [9] was -0.379%. For the same molecule, the growth inhibition [10] was 1.63%.

For `O=C1N=C(O)NC1(c1ccccc1)c1ccccc1`, the growth inhibition [1] was 0.482% and -0.485%, the growth inhibition [2] was 2.42% and 3.19% and the growth inhibition [3] was 1.26% and 0.465%. For the same molecule, the growth inhibition [4] was 0.659% and -0.0101%, the growth inhibition [5] was 1.57% and 1.18% and the growth inhibition [6] was 2.58% and 1.56%. The growth inhibition [7] was 0.737% and -1.81%, the growth inhibition [8] was -0.112% and -1.42% and the growth inhibition [9] was 1.87% and 2.15%. It also gave a growth inhibition [10] of -17.1%.

With `Cn1c(=O)c2c(ncn2CC(O)CO)n(C)c1=O` (stereo not given) the growth inhibition [1] was 1.16%, the growth inhibition [2] was 3.99% and the growth inhibition [3] was 1.95%. The growth inhibition [4] was 1.42%, the growth inhibition [5] was 2.44% and the growth inhibition [6] was -0.962%. The growth inhibition [7] was 2.09%, the growth inhibition [8] was 1.65% and the growth inhibition [9] was 3.1%. The growth inhibition [10] was -0.692%.

`Cc1nc(-c2ccc(OCC(C)C)c(C#N)c2)sc1C(=O)O` showed a growth inhibition [1] of 0.052%, a growth inhibition [2] of -0.105% and a growth inhibition [3] of 1.2%. For the same molecule, the growth inhibition [4] was 1.34%, the growth inhibition [5] was 2.02% and the growth inhibition [6] was 3.15%. The growth inhibition [7] was -1.07%, the growth inhibition [8] was -0.558% and the growth inhibition [9] was -0.306%. It also gave a growth inhibition [10] of 1.95%.

`CCCCCCCCCCOc1cc2c(O)c(C(=O)OCC)cnc2cc1OCC` showed a growth inhibition [1] of -0.3%, a growth inhibition [2] of -1.31% and a growth inhibition [3] of 1.61%. It also gave a growth inhibition [4] of -0.589%, a growth inhibition [5] of 1.16% and a growth inhibition [6] of -2.39%. It also gave a growth inhibition [7] of 8.91%, a growth inhibition [8] of 1.52% and a growth inhibition [9] of -8.46%. It also gave a growth inhibition [10] of -1.19%.

Work on `Cc1c(NC(=O)c2cccnc2)c(=O)n(-c2ccccc2)n1C` yielded a growth inhibition [1] of 2.04%, a growth inhibition [2] of 3.56% and a growth inhibition [3] of 2.88%. For the same molecule, the growth inhibition [4] was 1.83%, the growth inhibition [5] was 2.64% and the growth inhibition [6] was 2.09%. The growth inhibition [7] was 2.9%, the growth inhibition [8] was 1.6% and the growth inhibition [9] was 5.52%. The growth inhibition [10] was -1.54%.

In the case of `O=C1CN2Cc3c(ccc(Cl)c3Cl)N=C2N1`, the growth inhibition [1] is reported as -0.095%, the growth inhibition [2] is reported as -0.968% and the growth inhibition [3] is reported as -0.492%. For the same molecule, the growth inhibition [4] was 0.847%, the growth inhibition [5] was 3.51% and the growth inhibition [6] was 9.62%. It also gave a growth inhibition [7] of -2.73%, a growth inhibition [8] of -0.36% and a growth inhibition [9] of 0.709%. The growth inhibition [10] was -4.79%.

`COc1c2occc2cc2ccc(=O)oc12` gave a growth inhibition [1] of -0.546%, a growth inhibition [2] of -5.42% and a growth inhibition [3] of -1.53%. For the same molecule, the growth inhibition [4] was -1.09%, the growth inhibition [5] was -2.13% and the growth inhibition [6] was -2.24%. For the same molecule, the growth inhibition [7] was 0.777%, the growth inhibition [8] was -2.41% and the growth inhibition [9] was -9.54%. For the same molecule, the growth inhibition [10] was -0.581%.

With `[Na+].[Na+].[Na+].[O]=[V]([O-])([O-])[O-]` the growth inhibition [1] was -1.42%, the growth inhibition [2] was 0.923% and the growth inhibition [3] was -1.78%. It also gave a growth inhibition [4] of 0.306%, a growth inhibition [5] of 0.285% and a growth inhibition [6] of -0.94%. The growth inhibition [7] was -0.354%, the growth inhibition [8] was -2.76% and the growth inhibition [9] was -0.971%. For the same molecule, the growth inhibition [10] was 1.36%.
